Tau FP inhib = inhibitors of human tau fibril formation. P10636. K18 P301L tau heparin fibrillization, Alexa594 FP, 6 h. Potency, µM (highest dose often 57.7 µM), usual class: inhibitors. 0.39% of 280,000 active; further: nearly all actives have a fitted effect of over 55% in size
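Human K18 P301L fragment (15 uM unlabeled plus 0.24 uM Alexa 594-labeled) in 100 mM sodium acetate pH 7 with compound, aggregation induced by 20 uM heparin for 6 hr at 37 C. ThT (30 uM) added for 1 hr, then Alexa 594 FP read.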
Sfp PPTase inh = blocks B. subtilis Sfp PPTase activity. Biochemical Sfp PPTase activity, qHTS. Potency, µM, most hits filed as inhibitors. 3.5% of 310,000 active;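 further: the enzyme is Sfp with the accession as filed and its product quenches rhodamine fluorescence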
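Buffer: 50 mM Hepes-Na pH 7.6, 10 mM MgCl2, 0.01% Nonidet P-40, 0.01% BSA. Enzyme 15 nM, pre-exposed to compound 15 min; substrates then added and fluorescence change tracked over 30 min.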
Tau fluor cs = counter-screen for tau fibril formation inhibitors. tau K18 P301L Alexa594 fluorescence, heparin fibrillization. Potency, µM (series often up to 57.7 µM). 0.93% of 280,000 active. AID 1463; further: nearly all actives have a fitted effect of over 55% in size
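Human tau K18 P301L (15 uM unlabeled, 0.24 uM Alexa 594-labeled) in 100 mM sodium acetate pH 7 with 20 uM heparin, 6 hr at 37 C. ThT 30 uM added, 1 hr ambient; Alexa 594 FP and total fluorescence read at 555/632 nm.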
PLK1 PBD inh = PLK1 (human) polo-box domain binding inhibition. P53350. Potency, µM, hits mostly inhibitors. 2.8% of 360,000 active. AID 720504. Plk1 PBD binding of FITC phosphopeptide, fluorescence polarization; further: series mostly up to about 57 µM; nearly all actives have a fitted effect of over 65% in size
Target sequence (P53350 whole entry, looked up, the tested form may be a part): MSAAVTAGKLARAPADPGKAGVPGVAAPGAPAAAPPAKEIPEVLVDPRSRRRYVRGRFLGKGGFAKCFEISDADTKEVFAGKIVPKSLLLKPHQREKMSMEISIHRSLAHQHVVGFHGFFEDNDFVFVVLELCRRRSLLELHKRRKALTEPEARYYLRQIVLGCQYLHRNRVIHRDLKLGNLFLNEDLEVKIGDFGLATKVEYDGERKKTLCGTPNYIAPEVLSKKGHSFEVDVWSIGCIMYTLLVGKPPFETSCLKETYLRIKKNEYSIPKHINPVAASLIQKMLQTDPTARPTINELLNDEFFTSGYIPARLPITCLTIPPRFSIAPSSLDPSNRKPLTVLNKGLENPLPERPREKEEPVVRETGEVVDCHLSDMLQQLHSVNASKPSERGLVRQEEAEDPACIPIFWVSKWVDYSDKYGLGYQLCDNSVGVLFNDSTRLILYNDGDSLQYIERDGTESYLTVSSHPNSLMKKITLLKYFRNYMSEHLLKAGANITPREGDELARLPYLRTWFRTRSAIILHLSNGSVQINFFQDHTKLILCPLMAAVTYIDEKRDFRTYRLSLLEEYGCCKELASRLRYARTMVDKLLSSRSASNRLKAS
Tau ThT inhib = blocks human tau fibril formation measured by thioflavin T. recombinant tau K18 P301L (four-repeat tau fragment), heparin-induced fibrillization, ThT fluorescence. Potency, µM (doses to about 57.4 µM), usual class: inhibitors. 2.1% of 270,000 active. AID 1460; further: nearly all actives have a fitted effect of over 55% in size
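Tau K18 P301L fragment (15 uM unlabeled plus 0.24 uM Alexa 594-labeled) in 100 mM sodium acetate pH 7 with compound, fibrillization induced by 20 uM heparin for 6 hr at 37 C. Thioflavin T (30 uM) added, fluorescence read after 1 hr (ex 450, em 510 nm).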
VDR inh = blocks the human vitamin D receptor; Potency, µM, actives largely listed as inhibitors; P11473; VDR-SRC2-3 peptide fluorescence polarization, 2 h; 0.93% of 400,000 active
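Fluorescence polarization assay measuring small-molecule disruption of VDR binding to the coregulator peptide SRC2-3. Compounds were pin-transferred (23 nl) into the reagent mix and incubated 2 h at room temperature before reading.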
Hits are given with their value; [ ] = remark or other dose. This is a sample that favours compounds with a hit; in the whole collection about 6% have one here. The call rests on the fitted dose curve; in most records, active means well fitted curve in the direction sought with a large enough effect; inconclusive means small, poorly fitted or top-dose-only effect, or another doubt; inactive means no such curve, though single readings can be large; an effect the other way counts as inactive or inconclusive.

What do the screens show for `CCOC(=O)c1c(N)sc(C(O)(C(F)(F)F)C(F)(F)F)c1-c1ccc(Cl)cc1`?
Tau FP inhib: inactive; Sfp PPTase inh: inactive; Tau fluor cs: 25µM[quencher]; PLK1 PBD inh: inactive; Tau ThT inhib: inconclusive; VDR inh: inactive

What do the screens show for `Cc1ccc2nc(CSc3nnc(NC(=O)c4ccc(C(C)(C)C)cc4)s3)cc(=O)n2c1`?
Tau FP inhib: inactive; Tau fluor cs: inactive; Tau ThT inhib: inactive; VDR inh: inactive

What do the screens show for `CCOCCCNS(=O)(=O)c1ccc(NC(=O)c2ccc(OC)c([N+](=O)[O-])c2)cc1`?
Tau FP inhib: inactive; Sfp PPTase inh: inactive; Tau fluor cs: inactive; PLK1 PBD inh: 3.4µM; Tau ThT inhib: inactive; VDR inh: inconclusive

What do the screens show for `CCc1ccc(S(=O)(=O)c2nnn3c2nc(Nc2cc(OC)ccc2OC)c2sccc23)cc1`?
Tau FP inhib: inactive; Tau fluor cs: inactive; Tau ThT inhib: inactive; VDR inh: inactive

How did COc1ccc(-c2cc(-c3ccccc3)nc(SC(C)C(=O)O)c2C#N)cc1 (stereo not given) do in these assays?
Sfp PPTase inh: inactive; PLK1 PBD inh: 26.7µM; VDR inh: inconclusive

What do the screens show for `CC(/C=N\Nc1nnc2c(n1)[nH]c1c(C)cccc12)=C\c1ccco1`?
Tau FP inhib: inactive; Sfp PPTase inh: inactive; Tau fluor cs: inconclusive; PLK1 PBD inh: inactive; Tau ThT inhib: 1.4µM; VDR inh: inactive

How did Cc1ccccc1CN1CCN(C(=O)CC(C)C)CC1 do in these assays?
Sfp PPTase inh: 79.4µM; PLK1 PBD inh: inactive; VDR inh: inactive

Results for CCN(CC)S(=O)(=O)c1cccc(C(=O)Nc2ccccc2C(=O)Nc2ccc(OC)cc2)c1 ?
Tau FP inhib: inconclusive; Tau fluor cs: inconclusive; Tau ThT inhib: inactive; VDR inh: inactive

How did Cc1ccc(N=Nc2c(N)[nH]n3c(=O)cc(C)nc23)cc1 do in these assays?
Tau FP inhib: inconclusive; Sfp PPTase inh: inactive; Tau fluor cs: inactive; PLK1 PBD inh: inactive; Tau ThT inhib: 3.98µM; VDR inh: inactive

Results for Cc1cc(Cl)ccc1NC(=S)N(CCCN1CCOCC1)Cc1cccs1 ?
Tau FP inhib: inactive; Sfp PPTase inh: 45µM; Tau fluor cs: inactive; PLK1 PBD inh: 11µM; Tau ThT inhib: inactive; VDR inh: inconclusive

What do the screens show for `C1CSC2(N1)C1CC3CC2CC(C1)C31NCCS1` (stereo not given)?
Tau FP inhib: inconclusive; Sfp PPTase inh: 20µM; Tau fluor cs: inactive; PLK1 PBD inh: inactive; Tau ThT inhib: inconclusive; VDR inh: inactive

Results for Cc1cc(/C=N/Nc2ncnc(N)c2[N+](=O)[O-])c(C)n1-c1ccccc1 ?
Tau FP inhib: inactive; Sfp PPTase inh: inconclusive; Tau fluor cs: inactive; PLK1 PBD inh: inactive; Tau ThT inhib: inconclusive; VDR inh: inactive

Results for COc1ccccc1NC(=O)c1oc2ccccc2c1NC(=O)c1c(F)cccc1F ?
Tau FP inhib: inactive; Tau fluor cs: inactive; Tau ThT inhib: inactive; VDR inh: inactive

What do the screens show for `CCN(CC(=O)Nc1ccc(NC(C)=O)cc1)CC(=O)Nc1cccc(Cl)c1`?
Sfp PPTase inh: inactive; PLK1 PBD inh: inactive; VDR inh: inactive

What do the screens show for `CSc1ccccc1CNc1nc(NCC2CC2)nc2ccsc12`?
PLK1 PBD inh: inactive

What do the screens show for `O=C(NCCC1=CCCCC1)c1ccc2c(c1)sc1nc(-c3ccc(F)cc3)cn12`?
Tau FP inhib: inactive; Tau fluor cs: inactive; Tau ThT inhib: inactive; VDR inh: inactive

What do the screens show for `Cc1ccc2nc(Cl)c(CNCc3ccccc3)cc2c1`?
Tau FP inhib: inactive; Sfp PPTase inh: inactive; Tau fluor cs: inactive; PLK1 PBD inh: 24µM; Tau ThT inhib: inconclusive; VDR inh: inactive

What do the screens show for `C=CCC1(CC=C)CCCN1C(=O)Cn1nnnc1CN(C)C(C)C`?
Sfp PPTase inh: inactive; PLK1 PBD inh: inactive; VDR inh: inactive

Results for CCn1c(C(=O)OC)cc2c1ccn2-c1ccc(F)cc1 ?
Tau FP inhib: inactive; Sfp PPTase inh: inactive; Tau fluor cs: inactive; PLK1 PBD inh: 3µM; Tau ThT inhib: inconclusive; VDR inh: inconclusive

Results for COCCn1c(=NC(=O)CSCC(=O)Nc2cc(C)on2)sc2cc(C(=O)OC)ccc21 ?
Tau FP inhib: inactive; Sfp PPTase inh: inactive; Tau fluor cs: inactive; PLK1 PBD inh: 26.7µM; Tau ThT inhib: inactive; VDR inh: inactive

Source: PubChem
